Pf growth 96h = Primary qHTS for delayed death inhibitors of the malarial parasite plastid, 96 hour incubation; P. falciparum luciferase reporter growth, 96 h; Potency, µM (series often up to 28.7 µM), hits mostly inhibitors; 320,000 compounds, 6.9% hits; AID 504834, 2011
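96 h incubation, 37 C, 5% CO2, of luciferase-reporter P. falciparum-infected RBCs (2% hematocrit, 0.05% parasitemia final) with test compounds; endpoint luminescence.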
Cycloheximide cs = Cycloheximide Counterscreen for Small Molecule Inhibitors of Shiga Toxin; cell reporter, cycloheximide protein synthesis inhibition counterscreen; max response, %; 300,000 compounds, 12% hits; in the data active = max response mostly above about 13%, no sharp cut-off; inactive = mostly below about 14%; note: read at 38.3 µM for the half of the compounds with a filed dose
NS1 function inh = qHTS Assay for Inhibitors of Influenza NS1 Protein Function | Potency, µM (titrated, usually from 46.1 µM) | 270,000 compounds, 0.4% hits; calls by dose curve; note: actives are rising curves; nearly all actives have a fitted effect of over 50% in size
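Growth recovery, yeast-based: influenza A NS1 expressed in S. cerevisiae causes slow growth, and suppressors are detected by OD600. The parent strain without NS1 is used as positive control.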
Pf growth 48h = Primary qHTS for delayed death inhibitors of the malarial parasite plastid, 48 hour incubation; Potency, µM (series often up to 28.7 µM), hits mostly inhibitors; AID 504832, 2011; 310,000 compounds, 5.9% hits; P. falciparum luciferase growth in erythrocytes, 48 h
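Growth was read as firefly luciferase luminescence after a 48 h, 37 C, 5% CO2 exposure of compounds to reporter-bearing P. falciparum cultures (0.1% parasitemia, 2% hematocrit final) in Albumax-supplemented RPMI 1640.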
Shiga inhibitor = A qHTS for Small Molecule Inhibitors of Shiga Toxin. 290,000 compounds, 9.2% hits. Vero cells, Shiga toxin protein synthesis inhibition reporter. inhibition, % at 38.7 µM; in the data active = inhibition mostly above about 28%, no sharp cut-off; inactive = mostly below about 43%
A number is an active result. Only some compounds are listed: those with a hit (about 21% of all), similar ones and a draw of the others. Unless noted, calls come from the whole dose curve; as a rule, active = well fitted inhibition curve with a large enough effect; inconclusive = small, poorly fitted or top-dose-only effect, or another doubt; inactive = no such curve, though single readings can be large or run the other way.

How did O=C(O)c1ccccc1-c1ccccc1C(=O)Nc1ccc(F)cc1 do in these assays?
Pf growth 96h: inactive; Cycloheximide cs: inactive; NS1 function inh: inactive; Shiga inhibitor: inactive

What do the screens show for `COc1cc(CN2CCCC(C)C2)ccc1OCc1ccccc1` (stereo unspecified)?
Pf growth 96h: inactive; Cycloheximide cs: 17; NS1 function inh: inactive; Pf growth 48h: inactive; Shiga inhibitor: 36

Results for COc1ccc(-n2nc3ccc(NC(=O)c4c(OC)cccc4OC)cc3n2)cc1 ?
Cycloheximide cs: 36.0; Shiga inhibitor: inactive

How did CC(Cc1ccccc1)[n+]1cc(/N=C(\[O-])Nc2ccccc2)on1 (stereo unspecified) do in these assays?
Cycloheximide cs: 17.4; NS1 function inh: inactive; Pf growth 48h: inactive; Shiga inhibitor: inactive

What do the screens show for `O=C(COc1ccc(F)cc1)N1c2ccccc2CCc2ccccc21`?
Pf growth 96h: inconclusive; Cycloheximide cs: inactive; NS1 function inh: inactive; Pf growth 48h: inconclusive; Shiga inhibitor: inactive

Results for O=C(Nc1ccc(Cl)cc1)N(Cc1cccs1)Cc1cccs1 ?
Pf growth 96h: inconclusive; Cycloheximide cs: 14; NS1 function inh: inactive; Pf growth 48h: inconclusive; Shiga inhibitor: 45

How did Cc1nc2cc(NC(=O)Nc3cccc([N+](=O)[O-])c3)ccc2n1C do in these assays?
Pf growth 96h: inactive; Cycloheximide cs: 45.7; NS1 function inh: inactive; Pf growth 48h: inactive

How did Clc1ccc(C2[C@H]3CN(CC4CCCCC4)[C@H](c4ccccc4)C34CC2(c2ccccc2)C4)cn1 (stereo partly specified) do in these assays?
Pf growth 96h: inconclusive; Cycloheximide cs: inactive; NS1 function inh: inactive; Pf growth 48h: inconclusive; Shiga inhibitor: inactive

What do the screens show for `COc1ccc(/C=C2\N=C(SC)N(C)C2=O)cc1`?
Pf growth 96h: inactive; Cycloheximide cs: 12; NS1 function inh: inactive; Pf growth 48h: inactive; Shiga inhibitor: inactive

Results for COc1cc(/C=N/NC(=O)CCc2c(C)n[nH]c2C)cc(OC)c1OC ?
Pf growth 96h: inconclusive; Cycloheximide cs: inactive; NS1 function inh: inactive; Shiga inhibitor: inactive

Results for CCNc1nc(NCC)n2c(SCC(=O)Nc3cc(OC)ccc3OC)nnc2n1 ?
Pf growth 96h: 8.3µM; Pf growth 48h: inconclusive

Results for CC(C)(C)OC(=O)CNC(=O)c1[nH]cnc1C(=O)N[C@@H](Cc1ccccc1)C(=O)OC(C)(C)C ?
Pf growth 96h: inconclusive; Cycloheximide cs: inactive; NS1 function inh: inactive; Pf growth 48h: inconclusive; Shiga inhibitor: inactive

Results for O=C(Nc1cccc([N+](=O)[O-])c1)C1COc2ccccc2O1 (stereo unspecified) ?
Pf growth 96h: inconclusive; Cycloheximide cs: 11; NS1 function inh: inactive; Pf growth 48h: inactive; Shiga inhibitor: inactive

How did O=C(Nc1ccc(S(=O)(=O)N2CCCCC2)cc1)C1CCCN(C(=O)c2ccc(Cl)cc2)C1 (stereo unspecified) do in these assays?
Pf growth 96h: 12µM; Cycloheximide cs: inactive; NS1 function inh: inconclusive; Pf growth 48h: inconclusive; Shiga inhibitor: inactive

Results for COc1ccc(CNC(=O)COC(=O)c2ccc(F)c(S(=O)(=O)N3CCCCC3)c2)cc1OC ?
Pf growth 96h: inactive; Cycloheximide cs: inactive; NS1 function inh: inactive; Pf growth 48h: inconclusive; Shiga inhibitor: inactive

Results for O=C(c1ccccc1)N1CCCC(c2ccc(Cl)cc2)=N1 ?
Pf growth 96h: 9.28µM; Cycloheximide cs: inactive; NS1 function inh: inactive; Pf growth 48h: 14.7µM; Shiga inhibitor: inactive

What do the screens show for `O=C(/C=C/Nc1ccc(S(=O)(=O)Nc2ncccn2)cc1)c1ccc2ccccc2c1`?
Pf growth 96h: inactive; Cycloheximide cs: inactive; NS1 function inh: inactive; Pf growth 48h: inactive; Shiga inhibitor: inactive

Results for COCCNc1cc(C)nc2cc(-c3ccc(C)cc3)nn12 ?
Pf growth 96h: inactive; Cycloheximide cs: 15; NS1 function inh: inactive; Pf growth 48h: inactive; Shiga inhibitor: inactive

Results for COC(=O)c1ccc(/C=C2/SC(=S)N(CCC(=O)NCCCN3CCOCC3)C2=O)cc1 ?
Pf growth 96h: inconclusive; Cycloheximide cs: inactive; NS1 function inh: inactive; Pf growth 48h: inactive; Shiga inhibitor: inactive

How did CCOC(=O)/C(C(=Nc1ccccc1)Nc1ccccc1)=C(\C)O do in these assays?
Pf growth 96h: 10µM; Cycloheximide cs: inactive; NS1 function inh: inactive; Pf growth 48h: inactive; Shiga inhibitor: inactive

How did COc1ccc(CNC(=O)c2cc(-c3cccc(OC)c3)on2)cc1 do in these assays?
NS1 function inh: inactive

Results for N=C1SC(c2ccccc2)C(=O)N1c1ncc(Cc2ccccc2)s1 (stereo unspecified) ?
Pf growth 96h: inconclusive; Cycloheximide cs: 17.6; NS1 function inh: inactive; Pf growth 48h: inconclusive; Shiga inhibitor: 56.2

How did CCC(=O)N1CCc2cc(S(=O)(=O)N3CCN(C(=O)c4ccco4)CC3)ccc21 do in these assays?
Pf growth 96h: inactive; Cycloheximide cs: inactive; NS1 function inh: inactive; Pf growth 48h: inconclusive; Shiga inhibitor: inactive

How did CCN(CC)c1ccc(/C=N/NS(=O)(=O)c2ccc(C)c([N+](=O)[O-])c2)cc1 do in these assays?
Pf growth 96h: inactive; Cycloheximide cs: inactive; NS1 function inh: inactive; Pf growth 48h: inactive; Shiga inhibitor: inactive

How did COc1ccc(NC(=O)CN2C(=O)NC(c3ccccc3)(c3ccccc3)C2=O)cc1OC do in these assays?
Pf growth 96h: inactive; Cycloheximide cs: inactive; NS1 function inh: inactive; Pf growth 48h: inactive; Shiga inhibitor: inactive

How did CCCOC(=O)N1CCN(/[N+]([O-])=N/Oc2ccc([N+](=O)[O-])cc2[N+](=O)[O-])CC1 do in these assays?
Cycloheximide cs: inactive; Shiga inhibitor: inactive

How did O=C(Nc1cccnc1)Nc1cccc(F)c1 do in these assays?
Pf growth 96h: inconclusive; Cycloheximide cs: 18.2; NS1 function inh: inactive; Pf growth 48h: inactive; Shiga inhibitor: inactive

How did Nc1ccc2c(c1)C/C(=C/c1ccco1)C2=O do in these assays?
Pf growth 96h: inactive; Cycloheximide cs: 56; NS1 function inh: inactive; Pf growth 48h: inactive; Shiga inhibitor: 123

What do the screens show for `N#Cc1cccn1-c1nccc(-c2cccs2)n1`?
Pf growth 96h: inactive; Cycloheximide cs: 29.1; Pf growth 48h: inactive; Shiga inhibitor: 76.8

How did Brc1ccc(OCc2nc(-c3ccccn3)n[nH]2)cc1 do in these assays?
Pf growth 96h: inactive; Cycloheximide cs: 29; NS1 function inh: inactive; Shiga inhibitor: inactive

How did COc1ccc(C(=O)N/C(=C\c2cccs2)c2nc3ccccc3[nH]2)cc1OC do in these assays?
Pf growth 96h: inconclusive; Cycloheximide cs: 22; NS1 function inh: inactive; Pf growth 48h: inconclusive; Shiga inhibitor: 98

How did Cc1ccccc1N=Nc1c(C)[nH]n(C(N)=S)c1=O do in these assays?
Pf growth 96h: inconclusive; Cycloheximide cs: 19.7; NS1 function inh: inactive; Pf growth 48h: inconclusive; Shiga inhibitor: 66.6

How did CC(=O)Nc1ccc(-c2nnn(CC(=O)Nc3ccc4c(c3)OCO4)n2)cc1Cl do in these assays?
Pf growth 96h: inconclusive; Cycloheximide cs: inactive; Pf growth 48h: inactive; Shiga inhibitor: inactive

What do the screens show for `N=C1/C(=C\c2ccc(OC(=O)c3ccc(F)cc3)cc2)C(=O)N=C2SC(N3CCOCC3)=NN12`?
Pf growth 96h: 1.7µM; Cycloheximide cs: inactive; NS1 function inh: inactive; Pf growth 48h: inactive; Shiga inhibitor: inactive

How did COc1ccc(CC(=O)NNC(=O)CCc2ccccc2)cc1OC do in these assays?
Pf growth 96h: 13.1µM; Cycloheximide cs: inactive; Pf growth 48h: inactive; Shiga inhibitor: inactive

Compound activity from PubChem.
